Screens from PubChem.
GLA inh pH 4.5 = blocks human alpha-galactosidase A at pH 4.5; P06280; purified enzyme, 4-MU-alpha-Gal fluorescence, pH 4.5; activity change, negative = inhibition, % at 105 µM; 230,000 tested, under 10 active; AID 1467;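 note: 0% = full activity with enzyme and -100% = basal without enzyme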
Target sequence (P06280 whole entry, looked up): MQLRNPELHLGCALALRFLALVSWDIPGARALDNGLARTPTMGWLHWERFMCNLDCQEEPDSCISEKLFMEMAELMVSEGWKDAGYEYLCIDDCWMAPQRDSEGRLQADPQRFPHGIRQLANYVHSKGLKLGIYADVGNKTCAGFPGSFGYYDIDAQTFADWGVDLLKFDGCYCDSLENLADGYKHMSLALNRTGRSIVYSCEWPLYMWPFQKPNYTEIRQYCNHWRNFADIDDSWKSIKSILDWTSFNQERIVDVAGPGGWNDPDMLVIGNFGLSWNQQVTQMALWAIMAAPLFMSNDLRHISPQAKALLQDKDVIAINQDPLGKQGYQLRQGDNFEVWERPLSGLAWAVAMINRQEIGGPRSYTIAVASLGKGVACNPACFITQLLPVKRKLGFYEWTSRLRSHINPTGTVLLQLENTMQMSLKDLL
GAA inhib = blocks human lysosomal alpha-glucosidase; P10253; purified human GAA, 4-MU-alpha-glucoside fluorescence; Potency, µM (top dose mostly 76.9 µM), inactives show top-dose activity change, negative = inhibition, hits mostly inhibitors; actives 0.005% (n = 200,000);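 note: potency is the fitted concentration of half-maximal effect; plate controls were uninhibited enzyme wells for no effect and no-enzyme background for full effect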
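Enzyme (4 nM final) mixed with compound (up to 77 uM), then 4-MU-alpha-D-pyranoside (400 uM final) added; 20 min at room temperature, pH 5.0. Reaction stopped at pH 10, fluorescence read, AC50 derived by Hill fit.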
aGlu spleen mod = lysosomal alpha-glucosidase (human) modulation. Potency, µM (top dose mostly 79.9 µM), inactives show at the top dose activity change, negative = inhibition, actives largely listed as inhibitors. human spleen homogenate, 4-MU-alpha-glucoside fluorescence. actives 0.006% (n = 240,000). P10253;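 note: potency is the fitted concentration of half-maximal effect; 0% = enzyme with vehicle and -100% = no enzyme basal signal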
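AC50 values come from Hill-equation fits of concentration-response data, normalized to no-enzyme and full-activity controls. Enzyme source: 1 ug human spleen homogenate; 1 mM fluorogenic 4-MU glucoside, pH 5.0 citrate buffer, 37 C, 40 min.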
N370S GC mod = inhibitors or activators of N370S glucocerebrosidase for Gaucher disease; P04062; N370S GC spleen homogenate, 4MU-glucoside fluorescence; Potency, µM (top dose mostly 59.4 µM), for inactives: at the top dose activity change, negative = inhibition, actives largely listed as inhibitors; actives 0.092% (n = 330,000);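 note: potency is the fitted concentration of half-maximal effect; 0% = full enzyme activity and -100% = no enzyme basal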
GLA spleen mod = inhibits or activates alpha-galactosidase in human spleen homogenate. human spleen homogenate, 4MU-alpha-Gal fluorescence, 40 min. Potency, µM (top dose mostly 80 µM), for inactives: at the top dose activity change, negative = inhibition, usual class: inhibitors. AID 2107. actives 0.008% (n = 240,000);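 note: potency is the fitted concentration of half-maximal effect; 0% = enzyme with vehicle and -100% = no enzyme basal signal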
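qHTS titration in buffer at pH 5.0. Alpha-galactosidase activity in spleen homogenate was measured via 4-methylumbelliferone release from 1 mM fluorogenic substrate after 40 min at 37C and a pH 10 stop. AC50 came from Hill fits of control-normalized data.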
GAA glycogen = alters human alpha-glucosidase cleavage of glycogen; recombinant GAA, glycogen substrate, Amplex Red glucose oxidase fluorescence; Potency, µM (highest dose often 76.4 µM), inactives show at the highest dose activity change, negative = inhibition, actives largely listed as inhibitors; actives 0.38% (n = 300,000); AID 2100;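 note: potency is the fitted concentration of half-maximal effect; 0% = full enzyme reaction and -100% = no-enzyme basal signal; the screen sought inhibitors and activators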
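qHTS, 1536-well; enzyme 4 nM final; cpd up to 77 uM; substrate bovine liver glycogen 30 ug; 50 mM citrate/phosphate pH 5.0, 0.01% Tween-20; 37 C, 40 min; Amplex Red detection 45 min RT; Hill fit → AC50.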
* marks the source's active call; other numbers are inactive results; ? = inconclusive; . = not tested or not shown; ! = not active in a repeat; [ ] = dose if it differs, or a comment. Rows were chosen to be rich in hits. Some 0.41% of all compounds tested hit in one or more screens of this group. Calls come from the whole dose curve; as a rule, active = well fitted curve in the direction sought with a large enough effect; inconclusive = small, poorly fitted or top-dose-only effect, or another doubt; inactive = no such curve, though single readings can be large; an effect the other way counts as inactive or inconclusive.

SMILES | GLA inh pH 4.5 | GAA inhib | aGlu spleen mod | N370S GC mod | GLA spleen mod | GAA glycogen
Fc1ccc(-c2nc3ccccn3c2NCc2ccc3c(c2)OCO3)cc1 | -0.2 | 2.4% | 1.0% | ? | -2.5% | ?
Cc1ccc(NC(=O)CCCc2nnc3n(C)c(=O)c4sccc4n23)cc1C | . | . | . | . | . | -4.1%[76.3 µM]
COc1cccc(NC(=O)Nc2cccc(C(=O)O)c2)c1 | 1.5 | 3.2% | -2.8% | -16.0% | -6.8% | 17.3%
CCCCN(C(=O)Cn1nnc2ccccc21)C(C(=O)NCCOC)c1ccc(OC)cc1 (stereo unspecified) | 1.0 | -5.8% | -5.6% | 8.1% | -3.0% | 0.3%
O=c1c(OC2OC(CO)C(O)C(O)C2O)c(-c2ccc(O)c(O)c2)oc2cc(O)cc(O)c12 (stereo unspecified) | -2.7 | -0.8%[15.4 µM] | -1.2% | -12.7% | -5.0% | 12.6µM*
CON1C(=O)C(=O)N(OC)C2CCCCCC21 (stereo unspecified) | 4.9 | 3.3% | -8.4% | -4.5% | 2.7% | -5.8%
COC(=O)c1ccc(O)c(Sc2cc(C(=O)OC)ccc2O)c1 | -4.5 | -6.6% | -12.8% | 0.1% | 0.7% | -15.8%
COc1cc(C(=O)NNc2nc3cc4c(cc3s2)OCO4)cc(OC)c1OC | 0.8 | -4.6%[15.4 µM] | 0.8% | 3.0% | -2.1% | 25.1µM*
CC(=O)N(c1ccc(Cl)cc1)c1cn(C(C)=O)c2ccccc12 | -8.1 | 1.6% | 8.8% | 17.8µM* | -0.4% | -6.7%
CCOC(=O)C(C)Oc1cccc2c(=O)n(CC(=O)Nc3cccc(OC)c3)ccc12 (stereo unspecified) | 1.0 | -1.2% | -4.4% | -4.1% | -6.3% | -4.2%
Oc1ccc(/C=N/N2CCCCC2)c(O)c1 | . | . | . | -18.8% | . | 11.2µM*
CCC(C)(C)n1nnnc1C(c1ccc2ncccc2c1)N1CCN(c2ccc(O)cc2)CC1 (stereo unspecified) | 1.1 | . | 2.8% | ? | -0.2% | 1.41µM*
CC(C)(C)NC(=O)C1CCN(S(=O)(=O)c2cccc3nsnc23)CC1 | . | . | . | 8.9% | . | -6.8%[76.3 µM]
CC(=O)Oc1ccc2c(=O)c(Oc3ccccc3)c(C)oc2c1OC(C)=O | -8.2 | -0.7% | -9.0% | 6.6% | -1.7% | 3.55µM*
CC(C)=C(NC(=O)c1ccccc1)C(=O)NCCCC(=O)O | 4.6 | -2.8% | -0.3% | 5.4% | 2.1% | -4.8%
Fc1ccccc1-c1nc(NCc2ccccc2)c2ccccc2n1 | -18.3 | . | -16.6% | 12.6µM* | 4.8% | -12.2%
Cc1noc(C)c1S(=O)(=O)N(CC(=O)NC1CCC(C)CC1)c1ccc(C(C)C)cc1 (stereo unspecified) | . | . | . | 3.8% | . | .
O=[N+]([O-])c1cc(/C=N/Nc2nc(N3CCCCC3)nc(N3CCCCC3)n2)ccc1O | -4.8 | 0.5% | -8.9% | 8.1% | -1.2% | 10.2%
O=c1c(=Nc2ccccc2O)c(=O)c2ccccc12 | 7.1 | 3.6% | 3.9% | -2.1% | 2.7% | 8.91µM*
COc1ccc(-c2nc(N=Nc3ccc(O)cc3)n[nH]2)cc1 | -19.5 | ? | -6.6% | -12.9% | -5.2% | 5.6%
CC(C)[C@H](Nc1ccc(S(=O)(=O)N2CCOCC2)cc1[N+](=O)[O-])C(=O)OCC(=O)N(C(C)C)C(C)C | -4.0 | 3.5% | -4.2% | 18.1% | -0.4% | 5.6%
Oc1ccc(/C=N/Nc2nccnc2Cl)cc1 | -0.4 | -11.0% | -7.5% | -17.6% | 1.6% | 11.2µM*
CC(C)NC(=O)c1ccc(S(=O)(=O)N(C)C)cc1 | 5.7 | 0.3% | 4.5% | 3.0% | 3.5% | 22.7%
CCCCN(CC)S(=O)(=O)c1ccc(C(=O)N(CCCN(C)C)c2nc3cc(C)cc(C)c3s2)cc1 | -5.4 | -4.8% | 5.2% | ? | -1.9% | 15.8%
CCc1ccccc1Nc1ccc(C(=O)O)cc1N | -2.5 | -4.6% | -12.7% | 5.6% | -0.2% | 3.14µM*
SMILES | GLA inh pH 4.5 | GAA inhib | aGlu spleen mod | N370S GC mod | GLA spleen mod | GAA glycogen
Cc1cc(OCC(=O)Nc2ccc(CN3CCCCC3)cc2)ccc1Cl | -5.3 | ? | -3.1% | -18.5% | 4.0% | -3.1%
CCOC(=O)C(=O)Nc1cccc(C(=O)OCC)c1 | 0.0 | -0.1% | 3.3% | -0.3% | 0.3% | 4.1%
O=C(O)c1ccc(CN2C(=O)CSC2=S)cc1 | 7.9 | -4.1% | -6.9% | 2.0% | -13.0% | 17.8µM*
Cc1cc(C)c(NC(=O)CSc2nnc(CN3CCOCC3)n2C)c(C)c1 | . | . | . | 0.3% | . | -0.7%
O=C(NCc1ccccc1Cl)c1ccc(CS(=O)(=O)c2ccc(Br)cc2)o1 | . | . | . | . | . | 44.7µM*
C#CCOCCOCCOCCNc1nc(N2CCN(C(=O)CCCCCCCCCCNC(=O)Cn3cc(C[C@@H](C)O)nn3)CC2)nc(N2CCN(C(=O)CCCCCCCCCCNC(=O)[C@H](CCCN=C(N)N)n3cc(C[C@@H](C)CC)nn3)CC2)n1 | . | . | . | 2.82µM* | . | .
COc1ccc(Nc2c3c(nc4ccc(C)cc24)CCC3)cc1 | . | . | . | ? | . | -0.9%
O=C(Nc1cc(-c2ccc(F)c(F)c2)no1)c1ccccc1F | . | . | . | . | . | -1.3%[76.3 µM]
Cc1c(N=Cc2nc3ccccc3[nH]2)c(=O)n(-c2ccccc2)n1C | 8.0 | -8.1% | 5.5% | 12.1% | 9.5% | 8.91µM*
NC(=NCc1ccccc1)NC(=O)c1nc(Cl)c(N)nc1N | 9.6 | . | 8.91µM*! | ? | ? | .
Cn1c(SCC(=O)CC(=O)Nc2ccccc2)nnc1-c1ccc(O)cc1 | 2.5 | 1.9% | -0.6% | 14.1µM* | 1.2% | 0.7%
COc1cc(-c2nc3cnccn3c2Nc2c(C)cccc2C)ccc1O | -1.8 | -1.3% | -0.1% | -0.4% | -3.0% | 14µM*
Cc1ccc(C2C3=C(CC(C)(C)CC3=O)N=C3c4ccccc4C(=O)C32)cc1 (stereo unspecified) | -14.5 | -2.5% | -16.5% | 15.8µM* | 0.8% | -21.5%
O=C(Nc1ccc(F)cc1)N1CCOCC1 | -1.4 | -5.5% | -13.4% | 0.6% | -5.9% | 8.4%
Cc1cccc(CNc2ccnc(-c3ccccc3Cl)n2)c1 | . | . | -6.9% | 7.08µM* | -0.7% | .
COc1cc(CNc2ccc3[nH]c(=O)[nH]c3c2)cc(Cl)c1OCc1ccccc1F | . | . | . | . | . | -29.3%[76.3 µM]
O=C1NC(=O)/C(=C\c2cn(Cc3ccccc3F)c3ccccc23)N1 | -12.9 | -3.8% | 2.4% | 8.0% | 5.1% | 6.8%
Cc1ccc(NC(=O)COc2nsnc2N2CCOCC2)cc1Cl | . | . | . | -2.4% | . | -0.7%
COc1ccc(N(CC(=O)Nc2ccc(C)c(F)c2)S(=O)(=O)c2c(C)noc2C)cc1 | . | . | . | 2.3% | . | .
CCOC(=O)N1CCN(c2ccc(Cl)cc2)CC1 | -7.2 | -0.1% | 1.7% | 1.3% | 5.3% | -2.3%
